# Experimental data published in the supplement of paper PMC6992640.
# Tested on: UCD52 (cells of a triple-negative basal-like breast cancer xenograft)
# Assay: cell viability of combination (% of vehicle); higher = less cytotoxic
# Conditions: 1 µM; 72 h; partner dose: 10 nM
# Description: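 PDX cells were treated for 72 h with each drug at 1 µM plus afatinib (10 nM; 1 µM for WHIM30). Luciferase viability is expressed as percent of vehicle.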
row,SMILES,cell viability of combination
1,CCCCCCCCCCCCCCCC[N+](C)(C)C.[Br-] [Cetrimonium Bromide (CTAB)] + CN(C)C/C=C/C(=O)Nc1cc2c(Nc3ccc(F)c(Cl)c3)ncnc2cc1O[C@H]1CCOC1 [Afatinib],66.1
2,Cc1cc(C(C#N)c2ccc(Cl)cc2)c(Cl)cc1NC(=O)c1cc(I)cc(I)c1[O-].[Na+] (stereo not given) [Closantel Sodium] + CN(C)C/C=C/C(=O)Nc1cc2c(Nc3ccc(F)c(Cl)c3)ncnc2cc1O[C@H]1CCOC1 [Afatinib],72.7
3,Cc1cc(C(C#N)c2ccc(Cl)cc2)c(Cl)cc1NC(=O)c1cc(I)cc(I)c1O (stereo not given) [Closantel] + CN(C)C/C=C/C(=O)Nc1cc2c(Nc3ccc(F)c(Cl)c3)ncnc2cc1O[C@H]1CCOC1 [Afatinib],75.8
4,CCCCCCCCCCCC[N+](C)(C)CCOc1ccccc1.[Br-] [Domiphen Bromide] + CN(C)C/C=C/C(=O)Nc1cc2c(Nc3ccc(F)c(Cl)c3)ncnc2cc1O[C@H]1CCOC1 [Afatinib],65.3
5,CCCCCCCCCCCCCCCC[n+]1ccccc1.[Cl-] [Cetylpyridinium Chloride] + CN(C)C/C=C/C(=O)Nc1cc2c(Nc3ccc(F)c(Cl)c3)ncnc2cc1O[C@H]1CCOC1 [Afatinib],55.3
